According to PubChem BioAssay (NCI):
This is part of a sample that, as a whole, favours compounds with a hit. Of some 79,000 tested, about 15% had one in any assay. A number with no mark means an inactive call. Rule as the data show it: active = growth inhibition above about 70%; inactive = the rest.

Test: NCI Yeast Anticancer Drug Screen. Data for the CLN2oe strain (AID 163);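 also: 0% = growth of vehicle-only control cultures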
Conditions: S. cerevisiae CLN2oe strain, at 3.7 µM, active compounds read high
How it was run: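 Values reflect how much compound exposure reduced yeast growth, referenced to vehicle-exposed cells. Assay organism is a strain with a defined genetic change affecting cell-cycle control.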
For `O=CC=C(c1ccccc1)c1ccccc1`, the growth inhibition was 5%.
`FC(F)(F)c1nc2nc(Cl)c(Cl)nc2n1CCCN1CCOCC1` showed a growth inhibition of 13%.
Molecule `BrCC[P+](c1ccccc1)(c1ccccc1)c1ccccc1` has a growth inhibition of -22%.
With `N#CSc1ccc(S(N)(=O)=O)cc1` the growth inhibition was -13%.
With `O=[N+]([O-])c1ccc2nc3ccccc3cc2c1` the growth inhibition was -2%.
With `O=C(NC(Nc1ccc(F)c(Cl)c1)(C(F)(F)F)C(F)(F)F)C(C(F)(F)F)C(F)(F)F` the growth inhibition was 32%.
For `O=C(/C=C\c1ccc(Cl)cc1Cl)c1cccs1`, the growth inhibition was -21%.
`O=C(NCCCCNCCCNC(=O)c1cc(-c2ccccc2)nc2ccccc12)c1cc(-c2ccccc2)nc2ccccc12` gave a growth inhibition of -1%.
`NC(=NCc1ccccc1)N/N=C\c1ccnc2ccccc12` showed a growth inhibition of -6%.
Work on `CCCCN(CCCC)CCSc1ccc(Cl)cc1` yielded a growth inhibition of -12%.
Work on `COc1cc(C2C3=C(COC3=O)Oc3cc4c(cc32)OCO4)ccc1O` (centres undefined) yielded a growth inhibition of 8%.
Molecule `C#CCCCc1ccccc1` has a growth inhibition of -5%.
In the case of `CCc1ccc(NS(=O)(=O)c2ccccc2)c([N+](=O)[O-])c1`, the growth inhibition is reported as -2%.
Work on `COc1ccc(C2c3cc4c(cc3OC(C)(O)C2C)OCO4)c(OC)c1` (centres undefined) yielded a growth inhibition of -12%.
Molecule `COC(=O)c1ccc(CCC2=CC(=O)C(Br)=CC2=O)cc1` has a growth inhibition of -5%.
`NNC(=O)CCc1ccc2ccc3ccccc3c2c1` gave a growth inhibition of -15%.
For `Cn1c2ccccc2c(=O)c2cc(NC(=O)CCCCC(=O)Nc3ccc4c(c3)c(=O)c3ccccc3n4C)ccc21`, the growth inhibition was -4%.
With `CC(CC(C)(C)[N+](C)(C)C)[N+](C)(C)C` (centres undefined) the growth inhibition was -1%.
Molecule `CC1CCN(CCC(=O)c2ccc(Cl)cc2)CC1` has a growth inhibition of 17%.
`CCCCCCCCCCCCCCC(C(=O)[O-])[n+]1ccccc1` (centres undefined) gave a growth inhibition of 3%.
`CNC1C(OC2C(OC3C(O)C(O)C(N=C(N)N)C(O)C3N=C(N)N)OC(C)C2(O)CO)OC(CO)C(O)C1O` (centres undefined) showed a growth inhibition of -6%.
`O=C(O)c1ccccc1-c1ccccc1C(=O)Nc1ccc2c(c1)Cc1ccccc1-2` gave a growth inhibition of 10%.
In the case of `O=[N+]([O-])c1cccc2nc3ccccc3c(NCCCN3CCOCC3)c12`, the growth inhibition is reported as 46%.
For `C=CC(C)(O)CCC1C(=C)C(O)CC2C(C)(C)CCCC12C` (centres undefined), the growth inhibition was -34%.
`CN1c2ccc(Cl)cc2C(=O)NC1c1ccc([N+](=O)[O-])s1` (centres undefined) showed a growth inhibition of -2%.
`[O-][n+]1c2ccc(O)cc2nc2ccc(Br)cc21` showed a growth inhibition of 21%.
For `O=C1c2ccccc2-c2nc3ccccc3nc21`, the growth inhibition was -18%.
In the case of `CCCCN1C(=O)N(c2ccc(OCC)cc2)C2N(CCCC)C1C(C)(C)C2(C)C` (centres undefined), the growth inhibition is reported as -9%.
In the case of `CO[C@H]1C[C@](C)(O)Cc2cc3c(c(O)c21)C(=O)c1c(O)cc2c(c1C3=O)O[C@@H]1O[C@@]2(C)[C@H](O)[C@@H](N(C)C)[C@@H]1O`, the growth inhibition is reported as -29%.
For `COc1cc2c(cc1[N+](=O)[O-])C(=O)C(Br)(Br)CCC2`, the growth inhibition was 21%.
With `O=C1OC(CCl)CN1/N=C/c1ccc([N+](=O)[O-])o1` (centres undefined) the growth inhibition was -8%.
Molecule `CN(C)CCOc1ccc2c(c1)C/C(=C/c1ncc([N+](=O)[O-])n1C)C2=O` has a growth inhibition of 35%.
Work on `CCCCCCCCCCCCCCCCCCN(C)CC(COP(=O)([O-])OCC[N+](C)(C)C)OC` (centres undefined) yielded a growth inhibition of 6%.
Molecule `CC(C)c1ccccc1NC(=O)/C(Cl)=C(\Cl)C(=O)O` has a growth inhibition of 6%.
In the case of `O=[N+]([O-])C(=C(Sc1ccccc1)Sc1ccccc1)C(Cl)=C(Cl)Cl`, the growth inhibition is reported as 16%.
Molecule `C(=C\c1ccccc1)/COc1ccccc1C(N1CCOCC1)n1nc2ccccc2n1` (centres undefined) has a growth inhibition of -9%.
For `O=C1C(Nc2ccccc2)=C(Oc2ccccc2)C(=O)c2ccccc21`, the growth inhibition was -2%.
For `CCN(CC)CCN1C(=O)c2cccc3cc(OC)cc(c23)C1=O`, the growth inhibition was -4%.
Work on `CN(C)Cc1cc(N=Nc2ccc(Cl)cc2)cc(CN(C)C)c1O` yielded a growth inhibition of 22%.
